Measured values published in PubChem BioAssay AID1159580 (chemical genetic matrix, 2015).
Hit rate of the full screen: of about 5,500 compounds, about 2,000 (36%) were called active. About 18% were inconclusive and are not listed. Rule as the data show it: active = normalized growth mostly below about 0.91 (no sharp cut-off); inconclusive = no clear call, values can overlap the other calls; inactive = mostly above about 0.92. Some of the results follow.

Test: chemical genetic growth profiling, strain panel (AID 1159580);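 also: tested at 20 µM; growth read once vehicle control cultures reached saturation at 30 °C; 1 = growth at the plate median or of vehicle wells; lower values mean less growth of the strain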
Settings: growth OD

Measured: normalized growth

CCC(=O)O[C@H]1CCC2C3CCc4cc(O)ccc4C3CC[C@@]21C (some centres undefined)
inactive: S. cerevisiae deletion strains, locus YJL187C, strain SWE1, stronger effect = lower value 0.995 | S. cerevisiae deletion strains, locus YJR043C, strain POL32, stronger effect = lower value 0.974 | S. cerevisiae deletion strains, locus YJR075W, strain HOC1, stronger effect = lower value 0.948 | S. cerevisiae deletion strains, locus YKL009W, strain mrt4, stronger effect = lower value 0.986 | S. cerevisiae deletion strains, locus YKL068W, stronger effect = lower value 1 | S. cerevisiae deletion strains, locus YKL085W, strain MDH1 (second series), stronger effect = lower value 0.936 | S. cerevisiae deletion strains, locus YKL085W, strain MDH1, stronger effect = lower value 0.936 | S. cerevisiae deletion strains, locus YKL160W, strain elf1, stronger effect = lower value 0.984 | S. cerevisiae deletion strains, locus YKL190W, strain CNB1, stronger effect = lower value 1 | S. cerevisiae deletion strains, locus YKR001C, strain vps1, stronger effect = lower value 0.927 | S. cerevisiae deletion strains, locus YKR026C, strain gcn3, stronger effect = lower value 0.971 | S. cerevisiae deletion strains, locus YKR091W, strain srl3, stronger effect = lower value 0.964 | S. cerevisiae deletion strains, locus YLL001W, strain dnm1, stronger effect = lower value 0.997 | S. cerevisiae deletion strains, locus YLL026W, stronger effect = lower value 1 | S. cerevisiae deletion strains, locus YLL041C, strain sdh2, stronger effect = lower value 1.01 | S. cerevisiae deletion strains, locus YLR027C, strain aat2, stronger effect = lower value 0.966 | S. cerevisiae deletion strains, locus YLR039C, strain RIC1, stronger effect = lower value 0.771 | S. cerevisiae deletion strains, locus YLR102C, strain apc9, stronger effect = lower value 1 | S. cerevisiae deletion strains, locus YLR221C, strain rsa3, stronger effect = lower value 0.967 | S. cerevisiae deletion strains, locus YLR258W, strain gsy2, stronger effect = lower value 1 | S. cerevisiae deletion strains, locus YLR262C, strain YPT6, stronger effect = lower value 0.797 | S. cerevisiae deletion strains, locus YLR268W, strain sec22, stronger effect = lower value 0.991 | S. cerevisiae deletion strains, locus YLR320W, strain mms22, stronger effect = lower value 0.969 | S. cerevisiae deletion strains, locus YLR330W, strain CHS5, stronger effect = lower value 0.984 | S. cerevisiae deletion strains, locus YLR342W, strain FKS1, stronger effect = lower value 0.972 | S. cerevisiae deletion strains, locus YLR357W, strain rsc2, stronger effect = lower value 0.954 | S. cerevisiae deletion strains, locus YLR370C, strain arc18, stronger effect = lower value 0.975 | S. cerevisiae deletion strains, locus YLR371W, strain rom2, stronger effect = lower value 1 | S. cerevisiae deletion strains, locus YLR384C, strain iki3, stronger effect = lower value 0.994 | S. cerevisiae deletion strains, locus YLR418C, strain cdc73, stronger effect = lower value 0.937 | S. cerevisiae deletion strains, locus YML016C, strain PPZ1, stronger effect = lower value 0.997 | S. cerevisiae deletion strains, locus YML032C, strain rad52, stronger effect = lower value 0.985 | S. cerevisiae deletion strains, locus YML124C, strain tub3, stronger effect = lower value 1 | S. cerevisiae deletion strains, locus YMR058W, strain fet3, stronger effect = lower value 0.977 | S. cerevisiae deletion strains, locus YMR078C, strain ctf18, stronger effect = lower value 1.02 | S. cerevisiae deletion strains, locus YMR125W, strain sto1, stronger effect = lower value 0.982 | S. cerevisiae deletion strains, locus YMR129W, stronger effect = lower value 0.979 | S. cerevisiae deletion strains, locus YMR205C, strain PFK2, stronger effect = lower value 0.929 | S. cerevisiae deletion strains, locus YMR223W, strain ubp8, stronger effect = lower value 0.956 | S. cerevisiae deletion strains, locus YMR231W, strain pep5, stronger effect = lower value 1.01 | S. cerevisiae deletion strains, locus YMR307W, strain GAS1, stronger effect = lower value 0.766 | S. cerevisiae deletion strains, locus YNL067W, strain RPL9B, stronger effect = lower value 0.974 | S. cerevisiae deletion strains, locus YNL071W, strain lat1, stronger effect = lower value 0.969 | S. cerevisiae deletion strains, locus YNL209W, strain ssb2, stronger effect = lower value 0.984 | S. cerevisiae deletion strains, locus YNL248C, strain rpa49, stronger effect = lower value 0.991 | S. cerevisiae deletion strains, locus YNL250W, strain rad50, stronger effect = lower value 0.998 | S. cerevisiae deletion strains, locus YNL271C, strain bni1, stronger effect = lower value 1.01 | S. cerevisiae deletion strains, locus YNL298W, strain CLA4, stronger effect = lower value 0.999 | S. cerevisiae deletion strains, locus YNL307C, strain MCK1, stronger effect = lower value 0.935 | S. cerevisiae deletion strains, locus YNL322C, strain KRE1 (second series), stronger effect = lower value 0.977 | S. cerevisiae deletion strains, locus YNR049C, strain mso1, stronger effect = lower value 0.986 | S. cerevisiae deletion strains, locus YNR052C, strain pop2, stronger effect = lower value 1 | S. cerevisiae deletion strains, locus YOL006C, strain TOP1, stronger effect = lower value 0.958 | S. cerevisiae deletion strains, locus YOL012C, strain htz1 1.25 | S. cerevisiae deletion strains, locus YOL147C, strain pex11, stronger effect = lower value 1 | S. cerevisiae deletion strains, locus YOR001W, strain rrp6, stronger effect = lower value 0.98 | S. cerevisiae deletion strains, locus YOR061W, strain CKA2, stronger effect = lower value 0.935 | S. cerevisiae deletion strains, locus YOR069W, strain VPS5, stronger effect = lower value 0.996 | S. cerevisiae deletion strains, locus YOR070C, strain gyp1, stronger effect = lower value 1 | S. cerevisiae deletion strains, locus YOR080W, strain dia2, stronger effect = lower value 0.979 | S. cerevisiae deletion strains, locus YOR083W, strain WHI5, stronger effect = lower value 0.976 | S. cerevisiae deletion strains, locus YOR106W, strain vam3, stronger effect = lower value 0.978 | S. cerevisiae deletion strains, locus YOR136W, strain idh2, stronger effect = lower value 1.02 | S. cerevisiae deletion strains, locus YOR144C, strain elg1, stronger effect = lower value 1.01 | S. cerevisiae deletion strains, locus YOR184W, strain ser1, stronger effect = lower value 0.96 | S. cerevisiae deletion strains, locus YOR265W, strain rbl2, stronger effect = lower value 0.994 | S. cerevisiae deletion strains, locus YOR270C, strain vph1, stronger effect = lower value 0.911 | S. cerevisiae deletion strains, locus YOR290C, strain snf2, stronger effect = lower value 0.939 | S. cerevisiae deletion strains, locus YOR316C, strain cot1, stronger effect = lower value 1.01 | S. cerevisiae deletion strains, locus YPL051W, strain arl3, stronger effect = lower value 1 | S. cerevisiae deletion strains, locus YPL078C, strain atp4, stronger effect = lower value 0.992 | S. cerevisiae deletion strains, locus YPL240C, strain hsp82, stronger effect = lower value 1 | S. cerevisiae deletion strains, locus YPR119W, strain clb2, stronger effect = lower value 0.995 | S. cerevisiae deletion strains, locus YPR141C, strain kar3, stronger effect = lower value 1.02 | S. cerevisiae deletion strains, locus YPR163C, strain tif3, stronger effect = lower value 1.02 | S. cerevisiae deletion strains, locus YPR167C, strain met16, stronger effect = lower value 1.01 | S. cerevisiae deletion strains, strain wtn01, stronger effect = lower value 1
active: S. cerevisiae deletion strains, locus YJR066W, strain TOR1, stronger effect = lower value 0.728 | S. cerevisiae deletion strains, locus YLR058C, strain SHM2, stronger effect = lower value 0.871 | S. cerevisiae deletion strains, locus YLR113W, strain HOG1, stronger effect = lower value 0.287 | S. cerevisiae deletion strains, locus YLR262C, strain YPT6 (second series), stronger effect = lower value 0.676 | S. cerevisiae deletion strains, locus YLR342W, strain FKS1 (second series), stronger effect = lower value 0.785 | S. cerevisiae deletion strains, locus YML120C, strain ndi1, stronger effect = lower value 0.881 | S. cerevisiae deletion strains, locus YNL183C, strain NPR1, stronger effect = lower value 0.755 | S. cerevisiae deletion strains, locus YNL233W, strain BNI4, stronger effect = lower value 0.784 | S. cerevisiae deletion strains, locus YOR231W, strain MKK1, stronger effect = lower value 0.483 | S. cerevisiae deletion strains, locus YPL106C, strain sse1, stronger effect = lower value 0.839 | S. cerevisiae deletion strains, locus YPL256C, strain CLN2, stronger effect = lower value 0.643 | S. cerevisiae strains, strain wild type, stronger effect = lower value 0.884
